From ChEMBL document CHEMBL1961873, “Compounds: GSK PKIS; Assays: Nanosyn kinase panel” (2012)
Several values for one entry are separate records, joined by “and”; a condition that tells them apart may be missing. Equal entries are not always repeated.

Columns and labels:
[1] = molecular target: T1, Ephrin type-B receptor 2 (Homo sapiens) (UniProt P29323); conditions: at 1 µM
T1 sequence (whole entry): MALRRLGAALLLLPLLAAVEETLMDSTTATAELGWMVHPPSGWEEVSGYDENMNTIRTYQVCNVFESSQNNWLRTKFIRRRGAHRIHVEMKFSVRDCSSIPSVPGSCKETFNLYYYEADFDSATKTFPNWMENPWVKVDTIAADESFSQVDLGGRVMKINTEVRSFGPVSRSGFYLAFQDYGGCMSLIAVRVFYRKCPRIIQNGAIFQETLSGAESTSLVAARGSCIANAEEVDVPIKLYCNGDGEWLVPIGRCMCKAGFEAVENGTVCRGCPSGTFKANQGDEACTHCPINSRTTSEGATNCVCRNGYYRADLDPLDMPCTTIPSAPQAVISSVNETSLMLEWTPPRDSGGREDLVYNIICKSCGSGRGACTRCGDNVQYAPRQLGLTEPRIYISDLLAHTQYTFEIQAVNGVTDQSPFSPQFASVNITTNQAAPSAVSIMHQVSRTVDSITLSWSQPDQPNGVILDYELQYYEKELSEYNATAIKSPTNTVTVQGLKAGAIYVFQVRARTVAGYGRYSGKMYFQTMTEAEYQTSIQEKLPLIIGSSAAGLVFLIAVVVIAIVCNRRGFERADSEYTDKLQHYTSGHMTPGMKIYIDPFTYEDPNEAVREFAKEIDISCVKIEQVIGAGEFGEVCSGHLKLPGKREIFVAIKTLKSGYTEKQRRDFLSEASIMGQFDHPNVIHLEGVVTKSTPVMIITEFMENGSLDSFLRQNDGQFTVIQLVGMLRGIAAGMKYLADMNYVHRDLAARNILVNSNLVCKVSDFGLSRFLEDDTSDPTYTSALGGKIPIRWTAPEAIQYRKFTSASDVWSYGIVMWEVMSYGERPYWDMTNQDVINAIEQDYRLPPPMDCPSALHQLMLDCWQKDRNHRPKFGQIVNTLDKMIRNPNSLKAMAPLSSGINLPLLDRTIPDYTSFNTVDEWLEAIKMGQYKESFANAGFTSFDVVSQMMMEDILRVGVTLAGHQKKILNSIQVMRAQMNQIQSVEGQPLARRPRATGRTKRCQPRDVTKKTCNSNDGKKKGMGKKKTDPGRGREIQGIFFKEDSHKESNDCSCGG

[2] = molecular target: T2, Ephrin type-B receptor 3 (Homo sapiens) (UniProt P54753); conditions: at 0.1 µM
T2 sequence (whole entry): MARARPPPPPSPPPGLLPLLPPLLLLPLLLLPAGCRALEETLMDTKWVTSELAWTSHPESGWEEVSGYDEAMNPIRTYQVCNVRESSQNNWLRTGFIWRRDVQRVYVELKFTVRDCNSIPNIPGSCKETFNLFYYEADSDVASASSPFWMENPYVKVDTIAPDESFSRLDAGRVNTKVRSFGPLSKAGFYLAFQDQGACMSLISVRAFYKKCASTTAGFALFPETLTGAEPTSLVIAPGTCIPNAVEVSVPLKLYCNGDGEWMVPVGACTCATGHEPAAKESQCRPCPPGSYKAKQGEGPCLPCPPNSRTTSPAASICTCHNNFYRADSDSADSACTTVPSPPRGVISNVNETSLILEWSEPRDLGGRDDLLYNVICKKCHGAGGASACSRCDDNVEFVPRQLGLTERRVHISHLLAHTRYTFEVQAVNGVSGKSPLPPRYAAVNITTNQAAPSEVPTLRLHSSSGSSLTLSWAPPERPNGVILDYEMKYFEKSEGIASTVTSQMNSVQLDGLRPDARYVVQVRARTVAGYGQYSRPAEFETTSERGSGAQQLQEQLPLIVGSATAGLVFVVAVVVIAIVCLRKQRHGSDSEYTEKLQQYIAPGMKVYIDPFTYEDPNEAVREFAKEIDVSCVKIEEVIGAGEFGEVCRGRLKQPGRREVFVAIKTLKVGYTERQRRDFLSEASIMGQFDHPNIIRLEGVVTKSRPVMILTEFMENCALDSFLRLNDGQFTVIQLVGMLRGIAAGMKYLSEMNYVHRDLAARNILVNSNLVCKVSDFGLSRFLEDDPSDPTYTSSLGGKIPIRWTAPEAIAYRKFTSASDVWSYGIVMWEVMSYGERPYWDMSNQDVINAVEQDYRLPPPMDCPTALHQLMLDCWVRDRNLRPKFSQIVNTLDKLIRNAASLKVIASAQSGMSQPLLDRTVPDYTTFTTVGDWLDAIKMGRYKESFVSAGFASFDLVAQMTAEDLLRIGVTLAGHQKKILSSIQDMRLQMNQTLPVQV

[3] = molecular target: T2, Ephrin type-B receptor 3 (Homo sapiens); conditions: at 1 µM
[4] = molecular target: T3, Ephrin type-B receptor 4 (Homo sapiens) (UniProt P54760); conditions: at 0.1 µM
T3 sequence (whole entry): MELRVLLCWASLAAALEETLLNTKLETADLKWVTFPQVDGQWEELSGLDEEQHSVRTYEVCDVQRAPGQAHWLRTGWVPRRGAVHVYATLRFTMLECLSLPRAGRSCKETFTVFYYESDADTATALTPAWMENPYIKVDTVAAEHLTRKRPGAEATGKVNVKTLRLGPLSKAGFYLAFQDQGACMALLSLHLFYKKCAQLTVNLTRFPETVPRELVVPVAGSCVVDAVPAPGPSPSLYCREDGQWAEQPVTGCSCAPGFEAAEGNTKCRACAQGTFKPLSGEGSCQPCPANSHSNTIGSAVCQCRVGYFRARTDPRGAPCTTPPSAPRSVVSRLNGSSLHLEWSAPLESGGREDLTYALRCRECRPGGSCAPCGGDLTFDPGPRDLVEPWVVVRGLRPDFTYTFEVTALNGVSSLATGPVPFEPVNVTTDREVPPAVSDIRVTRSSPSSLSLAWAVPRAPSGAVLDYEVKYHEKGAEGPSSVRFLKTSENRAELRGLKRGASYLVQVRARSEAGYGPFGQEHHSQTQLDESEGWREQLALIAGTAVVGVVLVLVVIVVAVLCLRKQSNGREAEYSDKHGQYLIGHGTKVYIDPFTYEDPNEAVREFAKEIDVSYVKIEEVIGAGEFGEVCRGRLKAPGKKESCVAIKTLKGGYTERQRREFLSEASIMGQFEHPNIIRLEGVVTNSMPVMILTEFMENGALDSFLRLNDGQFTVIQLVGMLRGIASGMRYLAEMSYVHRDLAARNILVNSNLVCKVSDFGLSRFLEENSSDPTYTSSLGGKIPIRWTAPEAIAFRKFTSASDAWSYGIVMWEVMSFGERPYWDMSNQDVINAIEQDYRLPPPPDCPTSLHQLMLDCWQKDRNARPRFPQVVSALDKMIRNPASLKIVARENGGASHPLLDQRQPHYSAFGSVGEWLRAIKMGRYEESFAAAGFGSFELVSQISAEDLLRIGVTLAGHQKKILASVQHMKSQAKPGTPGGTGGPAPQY

[5] = molecular target: T3, Ephrin type-B receptor 4 (Homo sapiens); conditions: at 1 µM
[6] = molecular target: Receptor tyrosine-protein kinase erbB-2 (Homo sapiens) (UniProt P04626); conditions: at 0.1 µM
[7] = molecular target: Receptor tyrosine-protein kinase erbB-2 (Homo sapiens) (UniProt P04626); conditions: at 1 µM
[8] = molecular target: Receptor tyrosine-protein kinase erbB-4 (Homo sapiens) (UniProt Q15303); conditions: at 0.1 µM
[9] = molecular target: Receptor tyrosine-protein kinase erbB-4 (Homo sapiens) (UniProt Q15303); conditions: at 1 µM
[10] = molecular target: Tyrosine-protein kinase Fer (Homo sapiens) (UniProt P16591); conditions: at 0.1 µM;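 note: reported figures are averaged percent inhibition of FER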
Sequence of Tyrosine-protein kinase Fer (Homo sapiens) (P16591 whole entry, looked up): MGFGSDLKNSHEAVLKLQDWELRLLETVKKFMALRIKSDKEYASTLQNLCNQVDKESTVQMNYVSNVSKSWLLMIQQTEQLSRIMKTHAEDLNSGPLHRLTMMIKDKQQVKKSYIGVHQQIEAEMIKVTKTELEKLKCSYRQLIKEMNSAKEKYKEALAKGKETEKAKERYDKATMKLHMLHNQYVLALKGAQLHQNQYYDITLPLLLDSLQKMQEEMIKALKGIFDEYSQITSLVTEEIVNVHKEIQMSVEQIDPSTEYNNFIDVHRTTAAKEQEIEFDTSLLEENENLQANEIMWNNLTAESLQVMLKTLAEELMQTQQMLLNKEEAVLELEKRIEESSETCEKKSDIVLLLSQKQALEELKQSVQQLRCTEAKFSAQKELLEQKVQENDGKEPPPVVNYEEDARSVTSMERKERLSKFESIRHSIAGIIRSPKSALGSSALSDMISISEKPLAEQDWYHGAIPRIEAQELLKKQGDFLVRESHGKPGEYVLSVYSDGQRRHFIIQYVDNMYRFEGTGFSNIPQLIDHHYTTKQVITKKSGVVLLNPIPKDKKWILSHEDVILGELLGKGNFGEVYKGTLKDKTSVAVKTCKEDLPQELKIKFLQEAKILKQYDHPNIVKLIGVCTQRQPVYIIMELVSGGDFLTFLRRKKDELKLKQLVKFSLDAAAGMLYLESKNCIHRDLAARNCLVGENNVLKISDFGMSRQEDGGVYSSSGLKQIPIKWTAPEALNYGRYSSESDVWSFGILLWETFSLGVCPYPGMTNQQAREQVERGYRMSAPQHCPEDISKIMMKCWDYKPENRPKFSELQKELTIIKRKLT

Sequence of Receptor tyrosine-protein kinase erbB-4 (Homo sapiens) (Q15303 whole entry): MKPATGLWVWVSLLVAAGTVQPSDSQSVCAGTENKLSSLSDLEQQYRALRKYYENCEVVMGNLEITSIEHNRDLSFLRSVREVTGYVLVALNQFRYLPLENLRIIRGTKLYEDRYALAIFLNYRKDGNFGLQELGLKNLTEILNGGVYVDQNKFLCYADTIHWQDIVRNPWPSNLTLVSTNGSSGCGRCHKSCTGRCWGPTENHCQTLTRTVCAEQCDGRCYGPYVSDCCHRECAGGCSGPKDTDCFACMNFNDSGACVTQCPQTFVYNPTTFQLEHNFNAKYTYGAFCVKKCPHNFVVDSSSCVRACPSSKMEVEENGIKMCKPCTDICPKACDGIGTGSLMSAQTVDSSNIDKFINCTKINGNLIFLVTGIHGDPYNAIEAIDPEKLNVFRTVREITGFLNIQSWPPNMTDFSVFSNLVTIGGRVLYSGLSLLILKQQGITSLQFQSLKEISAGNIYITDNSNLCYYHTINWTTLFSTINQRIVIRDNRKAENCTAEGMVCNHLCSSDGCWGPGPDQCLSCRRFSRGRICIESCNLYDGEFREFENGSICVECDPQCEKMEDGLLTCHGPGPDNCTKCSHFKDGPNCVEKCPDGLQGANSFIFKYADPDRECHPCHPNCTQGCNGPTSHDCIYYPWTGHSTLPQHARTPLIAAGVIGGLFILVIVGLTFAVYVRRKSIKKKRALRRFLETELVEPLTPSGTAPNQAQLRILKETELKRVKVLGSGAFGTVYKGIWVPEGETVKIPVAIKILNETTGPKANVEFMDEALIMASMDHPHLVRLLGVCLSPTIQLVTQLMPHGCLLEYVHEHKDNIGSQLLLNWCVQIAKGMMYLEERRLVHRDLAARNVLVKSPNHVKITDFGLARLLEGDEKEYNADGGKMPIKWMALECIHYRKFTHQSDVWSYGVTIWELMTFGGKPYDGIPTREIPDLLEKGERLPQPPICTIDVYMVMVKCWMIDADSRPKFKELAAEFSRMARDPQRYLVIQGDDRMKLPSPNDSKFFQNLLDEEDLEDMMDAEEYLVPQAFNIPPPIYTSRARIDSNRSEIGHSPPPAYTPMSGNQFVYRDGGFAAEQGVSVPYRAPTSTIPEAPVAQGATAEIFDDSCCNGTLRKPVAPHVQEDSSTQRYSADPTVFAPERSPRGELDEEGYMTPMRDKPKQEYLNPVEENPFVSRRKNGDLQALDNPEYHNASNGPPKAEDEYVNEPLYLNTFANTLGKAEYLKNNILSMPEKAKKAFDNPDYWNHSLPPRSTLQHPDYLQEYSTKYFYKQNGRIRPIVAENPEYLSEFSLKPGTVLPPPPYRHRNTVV
Sequence of Receptor tyrosine-protein kinase erbB-2 (Homo sapiens) (P04626 whole entry): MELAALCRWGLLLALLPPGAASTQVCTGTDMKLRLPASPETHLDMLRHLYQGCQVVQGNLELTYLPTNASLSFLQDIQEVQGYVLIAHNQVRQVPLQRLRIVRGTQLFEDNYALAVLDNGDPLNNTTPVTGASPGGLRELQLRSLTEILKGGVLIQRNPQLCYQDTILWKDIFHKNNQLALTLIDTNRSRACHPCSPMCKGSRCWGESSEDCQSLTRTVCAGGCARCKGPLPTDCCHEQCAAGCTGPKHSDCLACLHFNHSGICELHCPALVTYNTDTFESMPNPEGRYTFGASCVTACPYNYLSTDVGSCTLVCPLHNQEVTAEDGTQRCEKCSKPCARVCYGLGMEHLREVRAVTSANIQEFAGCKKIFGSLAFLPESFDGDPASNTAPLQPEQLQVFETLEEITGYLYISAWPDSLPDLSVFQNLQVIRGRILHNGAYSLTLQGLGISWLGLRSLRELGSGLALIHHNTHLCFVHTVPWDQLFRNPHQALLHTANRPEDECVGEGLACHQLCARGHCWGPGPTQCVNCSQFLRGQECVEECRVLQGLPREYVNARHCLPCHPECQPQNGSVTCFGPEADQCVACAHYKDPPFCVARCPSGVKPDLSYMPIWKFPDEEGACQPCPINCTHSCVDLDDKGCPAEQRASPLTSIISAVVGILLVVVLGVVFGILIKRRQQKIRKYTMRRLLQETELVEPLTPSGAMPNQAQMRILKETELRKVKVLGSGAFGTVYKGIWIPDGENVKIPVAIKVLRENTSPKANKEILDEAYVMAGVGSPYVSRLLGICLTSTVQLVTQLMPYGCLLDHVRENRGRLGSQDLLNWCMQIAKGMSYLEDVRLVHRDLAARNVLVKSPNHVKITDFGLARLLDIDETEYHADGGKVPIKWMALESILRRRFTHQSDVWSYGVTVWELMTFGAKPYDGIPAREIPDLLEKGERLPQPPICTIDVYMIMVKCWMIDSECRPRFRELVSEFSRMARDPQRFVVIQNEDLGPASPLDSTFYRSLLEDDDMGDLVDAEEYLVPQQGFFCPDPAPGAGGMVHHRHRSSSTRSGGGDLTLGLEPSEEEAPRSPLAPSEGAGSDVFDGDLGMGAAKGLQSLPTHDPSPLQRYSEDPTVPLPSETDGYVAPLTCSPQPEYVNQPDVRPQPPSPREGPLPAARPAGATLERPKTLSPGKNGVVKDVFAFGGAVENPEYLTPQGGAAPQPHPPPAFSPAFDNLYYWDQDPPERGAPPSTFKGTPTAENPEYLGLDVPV

| SMILES | inhibition [1] | inhibition [2] | inhibition [3] | inhibition [4] | inhibition [5] | inhibition [6] | inhibition [7] | inhibition [8] | inhibition [9] | inhibition [10] |
| --- | --- | --- | --- | --- | --- | --- | --- | --- | --- | --- |
| COC(=O)Nc1nc2cc(Oc3ccc(NC(=O)Nc4ccccc4)cc3)ccc2[nH]1 | 4.12% | 3.87% | 1.72% | 0.78% | 0.42% | 3.5% | 3.12% | 7.18% | 7.92% | 2.73% |
| CS(=O)(=O)CCNCc1ccc(-c2ccc3ncnc(Nc4ccc(OCc5cccc(C(F)(F)F)c5)cc4)c3c2)o1 | 6.28% | 3.02% | 3.57% | 0.6% | 2.19% | 4.88% | 3.5% | 7.3% | 28.5% | -1.96% |
| OCCCNc1nccc(-c2c(-c3ccc(F)cc3)nn3cc(C(F)(F)F)ccc23)n1 | 28.2% | 4.77% | 1.45% | 1.6% | 7.56% | 0.24% | -0.41% | 8.07% | 14.4% | 1.98% |
| Nc1nonc1-c1nc2cnccc2n1C1CC1 | 14.2% and 3.79% | 5.08% and 1.12% | 6.13% and -2.08% | 2.51% and -2.43% | 1.45% and -3.41% | 1.64% and 0.4% | -1.67% and -0.01% | 1.55% and 2.22% | 6.98% and 0.35% | 2% and 1.26% |
| COc1ccccc1-c1cc(/C=C2\C(=O)Nc3ncc(Br)cc32)cc(Br)c1O | 7.78% | 8.03% | 5.59% | 1.76% | 4.26% | 1.14% | -4.15% | 11.2% | 17.7% | 1.71% |
| CN(c1ccc(NC(=O)NCCN2CCOCC2)cc1)c1ccnc(Nc2ccc(CS(C)(=O)=O)cc2)n1 | 17.1% | 3.86% | 4.14% | 2.27% | 3.53% | 1.62% | 4.12% | 6.8% | 4.94% | 3.77% |
| CC1=C(C(=O)Nc2ccc3[nH]nc(C)c3c2)C(c2ccc(C(F)(F)F)cc2)CC(=O)N1 (stereo not given) | 3.69% | 5.28% | 2.84% | 1.98% | 4.06% | 0.35% | 0.13% | 9.2% | 16% | 1.26% |
| O=C(O[C@H]1CN[C@H](C#Cc2cc3ncnc(Nc4ccc5c(ccn5Cc5cc(F)ccc5F)c4)c3s2)C1)N1CCOCC1 | 4.17% | 6.61% | 5.15% | 2.46% | 3.04% | 9.01% | 40.9% | 86.9% | 86.3% | 1.31% |
| COc1ccc(Nc2ncc(-c3ccccc3)o2)cc1OC | -1.55% | 2.4% | -5.15% | 2.84% | 6.24% | 0.01% | -2.56% | 6.4% | 8.57% | 0.47% |
| COc1cc(N2CCN(C(C)C)CC2)ccc1Nc1nc(Nc2cccc3ncccc23)c2cc[nH]c2n1 | 2.09% | 1.16% | 0.4% | 0.17% | 0.88% | -0.99% | 2.24% | -0.3% | 5.51% | 7.7% |
| CNC(=O)c1cncc(/C=C/c2ccccc2C)c1 | 19.7% | 5.82% | 4.91% | 1.77% | 9.19% | 2.44% | 6.67% | 13.2% | 14.8% | 4.15% |
| NC(=O)c1ccc2c(-c3ccnc(NCCCO)n3)c(-c3ccc(F)cc3)nn2c1 | 40.3% | 4.52% | 4.65% | 4.6% | 11.4% | 2.1% | 3.13% | 16.8% | 39% | 6.31% |
| CCS(=O)(=O)c1ccc(OC)c(Nc2ncc(-c3cccc(C(C)=O)c3)o2)c1 | 21.8% | 3.26% | 5.98% | 1.8% | 6.82% | 2.14% | 6.11% | 7.58% | 11.1% | 1.02% |
| O=C(O[C@H]1CN[C@H](C#Cc2cc3ncnc(Nc4ccc5c(cnn5Cc5ccccc5)c4)c3s2)C1)N1CCOCC1 | 1.97% | -0.25% | 2.72% | -1.51% | 0.96% | 6.21% | 48.3% | 107% | 104% | -0.71% |
| Cc1ccc(-c2cc3c(NC(=O)C4CC4)ncnc3o2)cc1 | 36.6% | 5.13% | 1.62% | 3.05% | 12.9% | 0.91% | -0.45% | 9.66% | 11.1% | 8.51% |
